According to the supplement of paper PMC6555819:

Tests used:
Test in all cases: PBM binding z-score (relative to random genomic background probes); higher = stronger binding; sequences stand for … in GC…GCGATTGACAGCGTAGAATGAAGG
[1] = tested on: FXR:RXRa (NR concentration 270 nM, RXRa partner concentration 90 nM)
In short: (§1)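 Binding z-scores take random background probes as their reference. They come from custom Agilent 4×180K protein-binding microarrays incubated 1 h with ligand-free nuclear receptor dimers, with antibodies against each partner (one per run) detecting binding. Scanned fluorescence was regression-normalized.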

[2] = tested on: LXRa:RXRa (NR concentration 270 nM, RXRa partner concentration 90 nM)
In short: as §1

[3] = tested on: LXRa homodimer (NR concentration 270 nM)
In short: as §1

[4] = tested on: LXRb:RXRa (NR concentration 270 nM, RXRa partner concentration 90 nM)
In short: as §1

[5] = tested on: LXRb homodimer (NR concentration 270 nM)
In short: as §1

[6] = tested on: PPARa:RXRa (NR concentration 270 nM, RXRa partner concentration 90 nM)
In short: as §1

[7] = tested on: PPARg:RXRa (NR concentration 180 nM, RXRa partner concentration 90 nM)
In short: as §1

[8] = tested on: PPARg:RXRa 270nM:90nM, anti-RXR (NR concentration 270 nM, RXRa partner concentration 90 nM)
In short: as §1

[9] = tested on: PPARg:RXRa 30nM:10nM, anti-RXR (NR concentration 30 nM, RXRa partner concentration 10 nM)
In short: as §1

[10] = tested on: PPARg:RXRa 90nM:30nM, anti-RXR (NR concentration 90 nM, RXRa partner concentration 30 nM)
In short: as §1

[11] = tested on: PPARg:RXRa DBDmut IVT, anti-RXR (DBD mutation: RXRa K156A/R161A, NR concentration 270 nM, RXRa partner concentration 90 nM)
In short: as §1

[12] = tested on: PPARg:RXRa IVT, anti-PPARg (NR concentration 270 nM, RXRa partner concentration 90 nM)
In short: as §1

[13] = tested on: PPARg DBDmut:RXRa IVT, anti-PPARg (DBD mutation: PPARg1 K132A/R137A, NR concentration 270 nM, RXRa partner concentration 90 nM)
In short: as §1

[14] = tested on: PPARg DBDmut IVT, anti-PPARg (DBD mutation: PPARg1 K132A/R137A, NR concentration 270 nM)
In short: as §1

[15] = tested on: PPARg homodimer (NR concentration 180 nM)
In short: as §1

[16] = tested on: PXR:RXRa (NR concentration 270 nM, RXRa partner concentration 90 nM)
In short: as §1

[17] = tested on: PXR homodimer (NR concentration 270 nM)
In short: as §1

[18] = tested on: RARa:RXR (NR concentration 270 nM, RXRa partner concentration 90 nM)
In short: as §1

[19] = tested on: RARa homodimer (NR concentration 270 nM)
In short: as §1

[20] = tested on: RARb:RXRa (NR concentration 270 nM, RXRa partner concentration 90 nM)
In short: as §1

Sequence	PBM binding z-score [1]	PBM binding z-score [2]	PBM binding z-score [3]	PBM binding z-score [4]	PBM binding z-score [5]	PBM binding z-score [6]	PBM binding z-score [7]	PBM binding z-score [8]	PBM binding z-score [9]	PBM binding z-score [10]	PBM binding z-score [11]	PBM binding z-score [12]	PBM binding z-score [13]	PBM binding z-score [14]	PBM binding z-score [15]	PBM binding z-score [16]	PBM binding z-score [17]	PBM binding z-score [18]	PBM binding z-score [19]	PBM binding z-score [20]
GCTGCTAGGTCAACTGATGGTTAGCTAAAGCTCG	4.53	2.96	0.0508	1.97	0.22	3.58	2.88	3.09	0.818	1.99	5.04	4.29	1.41	-0.602	1.62	1.55	-0.971	2.73	-0.0413	4.31
TCGAGTATGTTACCAATGGGGCATTCAGCTTTCT	-0.179	-0.268	-0.402	0.416	-0.279	0.256	-0.157	0.416	1.14	0.894	1.25	0.121	-0.168	-0.0708	-0.422	0.0821	-0.273	0.0781	-0.543	-0.0471
CCTAGTTGGCCAGGAGGTCACACACCGGATATGA	4.04	3.22	1.73	3.53	0.178	4.15	2.42	2.91	0.806	2.2	0.473	2.22	0.522	-0.0399	2.61	4.27	1.23	4.66	1.39	3.41
CAAACTAGGTCACCGGAATGTCAAAGTCCGCATG	4.57	3.52	0.679	2.64	0.303	5.44	8.97	7.22	5.76	7.24	8.65	9.1	5.11	2.79	2.69	2.31	-0.000286	3.53	0.651	4.37
CCAGACAGGTGAGAAAGTAACTCAGCCTCGATTA	-0.0524	0.0409	0.0347	0.0309	-0.167	0.206	0.1	-0.203	-0.427	-0.273	0.811	0.252	-0.222	-0.131	0.452	-0.35	0.307	0.117	0.86	0.141
AGTCAAAGTTCACTAGGTAACGAAAGATTCAGCT	5.29	5.15	2.87	3.05	0.803	4.94	7.8	6.56	3.66	5.74	2.71	5.36	0.953	1.35	2.81	3.8	2.41	2.8	1.47	4.54
GCAACGAGGGCATTCGAGTTGATAGCATGGCGAT	0.802	1.56	-0.374	0.0313	-0.641	1.15	0.475	0.0611	-0.488	-0.307	1.69	1.13	-0.431	-0.39	-0.299	3.66	1.02	0.56	-0.554	1.69
TAGCCTAGGTCATGGGCTAGTATACCACGCGAAC	4.37	3.22	-0.104	1.86	-0.806	4.16	3.61	3.3	0.951	2.07	1.15	3.37	0.577	-0.926	1.36	1.6	-0.606	2.74	-0.439	3.86
TCTGCTAGCTCAACGATGGTCAGCTAATCTGCTA	-0.518	-0.557	-0.771	-1	-1.03	-0.335	-0.32	0.116	1.25	0.838	0.317	-0.338	-0.717	-0.143	-1.44	-0.381	-0.501	-0.407	-1.12	-0.267
